Assay: PSAC antagonists in infected red cells, primary screen, cell-based, P. falciparum Indochina, OD700, 18 h (AID 1157)
Details: P. falciparum Indochina infected erythrocytes, osmotic lysis OD700, 18 h; higher = more signal, called active from +8 up or from −8 down

z-score, inactive:
CC(C)Cc1ccc(CN2CC[C@@H](NC(=O)Nc3ccccc3)C2)cc1 0.575, COC(=O)[C@@]1(Cc2ccc(F)cc2)[C@H]2c3cc(C(=O)N4CCCC4)n(CCN4CNCC4=O)c3C[C@H]2CN1C(=O)c1ccccc1 0.937, COC(=O)[C@@]1(Cc2ccccc2)[C@@H]2C(=CC(=O)[C@H]2CC(=O)C(=O)N(C)C)CN1C(=O)c1ccccc1 0.664, C=CCC(OC(C)=O)[C@@H]1[C@@H](N(Cc2ccc(-c3ccccc3)cc2)C(=O)Cc2ccc(F)cc2)c2cc(OCCCO)ccc2N1C(=O)Cc1ccc(OC)cc1 (stereo partly drawn) 0.259, COc1ccc([Si](C)(C)[C@@H]2[C@@H](CCn3cc([C@H](O)c4ccccc4)nn3)O[C@]3(C(=O)N(Cc4ccc(N5CCC5=O)cc4)c4ccccc43)[C@H]2C)cc1 1.19, C=C(C)[C@@H]1CC=C(C(O)C2C=CC3C(=O)N(c4ccccc4)C(=O)C3N2Nc2ccccc2F)CC1 (stereo partly drawn) 1.1, Cc1ccc(S[C@]2(C(=O)O)CC(=O)N(Cc3ccccc3Cl)[C@@H]2c2ccc(CO)cc2I)cc1 0.744, O=C1C2C=CC(C(O)c3ccccc3)N(Nc3ccccc3F)C2C(=O)N1c1ccccc1 (stereo not drawn) 0.632, [N-]=[N+]=NCc1ccccc1[C@@H]1OC(c2ccc(OCCCO)cc2)=N[C@]1(CCS(=O)(=O)c1ccccc1)C(=O)NCC(O)CO (stereo partly drawn) 0.158, COC(=O)c1c(CC[C@@H](CO)NC(=O)N[C@H](Cn2cc(C3(O)CCCCC3)nn2)C(C)C)oc(C(C)=O)c1C(=O)OC -0.152, O=C1C2C=CC(C(O)c3ccc(F)cc3)N(n3cnnc3)C2C(=O)N1Cc1ccccc1 (stereo not drawn) -2.02, Cc1ccc(S[C@]2(C(=O)NCC(F)(F)F)CC(=O)N(Cc3ccccc3)[C@@H]2c2ccc(CO)cc2I)cc1 0.279, C=C(/C(=C/C[C@H](OC(C)=O)c1ccccc1OCCO)c1cc(C(=O)OC)ccc1OC)C(C)C -1.19, CC(C)N1C(=O)C[C@@](C(=O)NCCCN(C)C)(c2ccc([N+](=O)[O-])cc2)[C@H]1c1ccc(CO)cc1 0.891, COCCOC(=O)N1C(=O)[C@@]2(c3cc(C#Cc4ccc(OC)cc4)ccc31)[C@H](c1ccccc1OCCO)N1[C@H](c3ccccc3)[C@H](c3ccccc3)OC(=O)[C@H]1[C@@H]2C(=O)N1CCCCCCC1 -0.122, O=C1NC(=O)C2C1C=CC(C(O)c1cccc3ccccc13)N2Nc1ccc(Cl)cc1Cl (stereo not drawn) 1.42, C=CCNC(=O)[C@H]1[C@@H]2C(=O)O[C@@H](c3ccccc3)[C@@H](c3ccccc3)N2[C@@H](c2ccc(O)cc2)[C@]12C(=O)Nc1ccc(C#CC3(O)CCCCCC3)cc12 0.319, CCCC[C@@H]1C[C@H]1[C@@H](NC(=O)c1ccccc1)c1ccc(C(F)(F)F)cc1 0.739, NC(=O)N1C(=O)C2C(C1=O)C1C=C(CCCO)C2C(c2cccs2)N1Cc1cccc(OC(F)(F)F)c1 (stereo not drawn) 0.872, CCCC[C@@H]1C[C@H]1[C@@H](NC(=O)c1cccs1)c1ccc(C(F)(F)F)cc1 0.592, C=C(/C(=C/C[C@@H](OC(C)=O)c1cccc(OCCO)c1)c1cc(C(=O)OC)ccc1OC)C(C)C 0.75, CC(C)(C)OC(=O)CC[C@]1(C(=O)NCC(O)CO)N=C(c2ccc(OCCCO)cc2)O[C@H]1c1ccccc1 (stereo partly drawn) -1.32, CC(C)(C)N1CC=CC23O[C@@H]4C=CCCOC(=O)C4[C@H]2C(=O)N(CCO)[C@@H]3C1=O (stereo partly drawn) 0.6, COc1ccccc1CN1C(=O)c2ccccc2[C@](Cc2ccccc2I)(C(=O)NCC(F)(F)F)[C@@H]1c1ccc(CO)cc1 0.401, CCOC(=O)C[C@H]1[C@H](OC(=O)c2ccccc2-c2ccccc2)[C@@H](NC(=O)C2CCCCC2)c2cc(OCCCO)ccc2N1C(=O)Cc1ccc(OC)cc1 0.256, COC(=O)CCCCCCC(=O)Nc1ccc(NC(=O)CCCC[P+](c2ccccc2)(c2ccccc2)c2ccccc2)cc1 1.43, CN1C(=O)C2C=CC(C(O)COCc3ccccc3)N(N(c3ccccc3)c3ccccc3)C2C1=O (stereo not drawn) 1.07, O=C1O[C@H](c2ccccc2)[C@H](c2ccccc2)N2[C@H]1[C@@H](C(=O)O)[C@]1(C(=O)Nc3ccc(C#CC4=CCCCC4)cc31)[C@H]2c1ccc(O)cc1 -0.451

From PubChem BioAssay
